Compounds without any hit were thinned out: in the full panel of roughly 83,000, 20% have a hit.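 Growth was measured after 48 h exposure to one concentration of compound in 96-well plates. Values under 10 count as active.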 Unmarked numbers belong to inactive results. Activity calls are given as the source filed them.

The first assay deals with SF-268 CNS. In words: NCI-60 one-dose screen, 48 h (100 = growth as untreated, 0 = no growth, -100 = all killed). The conditions noted are these: 10 µM unless noted.
`Cc1cnc(/C=C/C(=O)O)cc1-c1cc2c(cc1C)C(C)(C)CCC2(C)C`: the growth was 77.6%. Consider `CC1=C(CNO)C2=C(C)C3(CC3)[C@@](C)(O)C(=O)C2=C1`, for which the growth was 0.784% (active). `CC12CC=CCC1CCC1C2CCC2(C)C(c3ccc(=O)oc3)CCC12O` (stereo not drawn): the growth was -62.2% (active). With `Fc1c[c-]c(-c2ccccn2)c(F)c1.[CH3-].[Pt+2].c1ccc([PH+](c2ccccc2)c2ccccn2)cc1`, the growth was 22.8%. Take `CN[C@@]1(c2ccccc2Cl)CCCC[C@@H]1NCC1CCCO1` (stereo partly drawn): the growth is 103%.

In the case of `CC(C)=CC1C(C(=O)OCc2cccc(Oc3ccccc3)c2)C1(C)C` (stereo not drawn), the growth is 113%. As to `CCCCCCCC[n+]1ccc2ccccc2c1`, the growth was 80.4%. Take `COC(=O)[C@@H](C)C[C@H](Cc1ccccc1)NC(=O)c1csc([C@@H](C[C@H](C(C)C)N(C)C(=O)C2(NC(=O)[C@H]3CCCCN3C)CC2)OC(C)=O)n1`: the growth was 17.5%. Turning to `CC(=O)c1ccc(C(=O)NCC2CCC3(CC2)OOC2(CCCCC2)OO3)cc1`, the growth is 87.9%. With `COC(=O)[C@@H](C[C@H](Cc1ccccc1)NC(=O)c1csc([C@@H](C[C@H](C(C)C)N(C)C(=O)[C@@H](NC(=O)[C@H]2CCCCN2C)C(C)C)OC(C)=O)n1)NC(=O)OCc1ccccc1`, the growth was 15.2% [9.5 µM].

The next assay concerns SF-295 CNS. The description is as above. The settings on record: 10 µM unless noted.
For the compound `CC(=O)O[C@H]1CC[C@@]2(C)C(=CC[C@H]3[C@@H]4C[C@@H](N5CC5)[C@H](C(C)=O)[C@@]4(C)CC[C@@H]32)C1`, the growth is 97.5%.

Regarding `CC(=O)O[C@H]1C(=O)[C@@]2(C)[C@H]([C@H](OC(=O)c3ccccc3)[C@]3(O)C[C@H](OC(=O)[C@H](OC(=O)OC[C@H]4COC(C)(C)O4)[C@@H](NC(=O)c4ccccc4)c4ccccc4)C(C)=C1C3(C)C)[C@]1(OC(C)=O)CO[C@@H]1C[C@@H]2O`, the growth is -6.58% (active).

For `COC(=O)N[C@H]1CCc2c(Br)c(OC)c(OC)c(OC)c2-c2ccc(SC)c(=O)cc21`, the growth was 9.53% (active). As for `CC[C@H](C)[C@H](NC(=O)c1ccccn1)C(=O)N(C)[C@H](C[C@@H](OC(C)=O)c1nc(C(=O)N[C@@H](Cc2ccccc2)C[C@H](C)C(=O)OC)cs1)C(C)C`, the growth is 7.86% (active). Consider `Cc1cc(N(CCCl)CCCl)ccc1C=Nc1ccc(-c2csc(Cc3ccccc3)n2)cc1`, for which the growth is 13.4%. As to `COC(=O)[C@]12CCC(C)(C)C[C@H]1[C@H]1C(=O)C[C@@H]3[C@@]4(C)C[C@@]5(CC(C)(C)[C@@H]4CC[C@@]3(C)[C@]1(C)CC2)OO[C@@](C)(C(F)(F)F)O5`, the growth was 95.7%.

With `CN1CCC(c2c[nH]c3ccccc23)C1` (stereo not drawn), the growth was 105%. As for `CCC[CH2][Sn]([CH2]CCC)([CH2]CCC)[O]c1ccc(Cl)cc1Cl`, the growth was -37% (active). Take `COC(=O)[C@H](C[C@H](Cc1ccccc1)NC(=O)c1csc([C@@H](C[C@H](C(C)C)N(C)C(=O)[C@@H](NC(=O)[C@H]2CCCCN2C)C(C)C)OC(C)=O)n1)NC(=O)OCc1ccccc1`: the growth was 8.4% [8.5 µM] (active).

Take `C[n+]1c(/C=C/c2ccc(N(CCCl)CCCl)cc2)sc2ccccc21`: the growth is 55.7%.

Turning to `CC[C@H](C)[C@H](NC(=O)C12C3C4C1C1C2C3C41NC(C)=O)C(=O)N(C)[C@H](C[C@@H](OC(C)=O)c1nc(C(=O)N[C@@H](Cc2ccccc2)C[C@H](C)C(=O)OC)cs1)C(C)C` (stereo partly drawn), the growth was 13%. As for `CCCCCN(CCCCC)CC(O)c1cc(Cl)ccc1OC` (stereo not drawn), the growth was 23.9%.

Regarding `C#Cc1ccc2c(c1)C(c1ccccc1)=NCC(=O)N2C`, the growth is 25%. With `CCOC(=O)CCN(C)C1=Nc2ccc(Cl)cc2C(c2ccccc2)=[N+]([O-])C1`, the growth is 102%. Regarding `COC(=O)[C@@H](C)C[C@H](Cc1ccccc1)NC(=O)c1csc([C@@H](C[C@H](C(C)C)N(C)C(=O)[C@@H](NC(=O)CN(C)C)C2CC2)OC(C)=O)n1`, the growth is 13.5%.

As for `COc1cc2c(c(OC)c1OC)-c1ccc([O-])c(=O)cc1[C@@H](NC(C)=O)CC2.COc1cc2c(c(OC)c1OC)-c1ccc([O-])c(=O)cc1[C@@H](NC(C)=O)CC2.[Cu+2]`, the growth is 18.7%.

`COc1ccc(/C=C\c2cc(OC)c(OC)c(OC)c2)c(NS(=O)(=O)c2ccc(C)cc2)c1O`: the growth was 16.9%. In the case of `C=C(C)[C@@]12OC3(/C=C/C=C/CCCCC)O[C@@H]1[C@@H]1[C@@H]4O[C@]4(CO)[C@@H](O)[C@]4(O)C(=O)C(C)=C[C@H]4[C@@]1(O3)[C@H](C)[C@H]2OC(=O)c1ccccc1`, the growth is 39.6%.
